# D1 antag = Antagonist of Human D 1 Dopamine Receptor: qHTS; D(1A) dopamine receptor (Homo sapiens), P21728; HEK293 TREx D1 cells, calcium flux, dopamine EC80; active compounds read low; activity change, negative = inhibition, % at 10 µM; hit rate 3.2% among 360,000; in the data active = activity change below about -30%; also: % is scaled to controls: 0 for no effect and ±100 for the full control effect
#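 Using tetracycline-induced force-coupled D1 Hek293 cells and a calcium dye, signals were followed for 180 s after compound, then for 180 s after EC80 dopamine, to detect inhibitors.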
# D1 agonist = Allosteric Agonists of the Human D1 Dopamine Receptor: qHTS | HEK293 T-REx D1 cells, calcium flux, agonist mode | hit rate 1% among 360,000 | D(1A) dopamine receptor (Homo sapiens), P21728 | activation, % at 2 µM | AID 504660, 2011; in the data active = activation above about 30%; also: 0% is about no effect
#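 Agonism was scored from calcium flux recorded over 180 s (1 read/s) after pintool compound addition, following a 10-cycle baseline. Cells were inducible force-coupled HEK293 TREx D1, plated overnight at 30 C and loaded with no-wash calcium dye.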
# TRHR enhancer-1 = qHTS for Small Molecule Agonists and Allosteric Enhancers of Human TRH Receptor: Primary Screen for Enhancers | Thyrotropin-releasing hormone receptor (Homo sapiens), P34981 | TRHR cells, fluo-8 calcium fluorescence, EC20 TRH enhancement | enhancement, % at 2 µM | hit rate 0.66% among 360,000 | AID 493056, 2011; in the data active = enhancement above about 30%; also: 0% is about no effect
# Target sequence (P34981 whole entry, looked up): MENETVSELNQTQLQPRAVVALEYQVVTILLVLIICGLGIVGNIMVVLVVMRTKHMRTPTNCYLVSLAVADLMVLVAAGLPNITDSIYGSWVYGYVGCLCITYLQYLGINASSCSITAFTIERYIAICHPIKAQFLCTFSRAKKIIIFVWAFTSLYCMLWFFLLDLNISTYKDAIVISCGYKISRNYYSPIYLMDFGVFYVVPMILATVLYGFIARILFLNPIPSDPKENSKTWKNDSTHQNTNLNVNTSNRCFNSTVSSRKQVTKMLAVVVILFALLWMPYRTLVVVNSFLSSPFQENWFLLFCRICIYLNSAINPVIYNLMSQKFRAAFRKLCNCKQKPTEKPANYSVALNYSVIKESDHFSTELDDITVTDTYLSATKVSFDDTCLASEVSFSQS
#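 Enhancer read-out: after compound pinning and an initial kinetic agonist-mode read, an EC20 of TRH (10 nM final) was injected and fluo-8 calcium signal (Ex 480/Em 530) followed at 1 s/cycle for 100 cycles in TRHR-expressing cells.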
# TRHR agonist-1 = qHTS for Small Molecule Agonists and Allosteric Enhancers of Human TRH Receptor: Primary Screen for Agonists; Thyrotropin-releasing hormone receptor (Homo sapiens), P34981; TRHR cells, calcium flux fluo-8, FDSS agonist mode; activation, % at 2 µM; hit rate 0.18% among 360,000; in the data active = activation above about 30%; also: 0% is about no effect
#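 In this calcium-flux screen, cells bearing human TRHR are dye-loaded with fluo-8, baselined for 10 cycles, then exposed to library compounds; positive kinetic calcium responses during the agonist phase mark hits, with TRH as control.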
# D1 potentiator = Potentiators of Human D1 Dopamine Receptor: qHTS; HEK293 TREx D1 cells, calcium flux, dopamine EC20 potentiation; potentiation, % at 10 µM; hit rate 0.036% among 360,000; AID 504651, 2011; in the data active = potentiation above about 30%; also: 0% is about no effect
# TRHR enhancer-2 = qHTS for Small Molecule Agonists and Allosteric Enhancers of Human TRH Receptor: Confirmation Screen for Enhancers; shares compounds with TRHR enhancer-1; TRH receptor cell assay, enhancer confirmation qHTS; activity change, negative = inhibition, % at 46.1 µM; 970 tested, under 10 active;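 also: compound effect scored on response to added TRH at EC20 of 10 nM; 0% is about no effect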
# TRHR agonist-2 = qHTS for Small Molecule Agonists and Allosteric Enhancers of Human TRH Receptor: Confirmation Screen for Agonists; shares compounds with TRHR enhancer-1; TRHR-expressing cells, agonist activation read-out; Potency, µM (doses to about 46.1 µM), inactives show top-dose activation, most hits filed as activators; hit rate 8% among 970; also: potency is read from the fitted curve at half-maximal effect; 0% is about no effect; nearly all actives have a fitted effect of over 75% in size
# The depositor's hits bear a star; ? = inconclusive; / = no result shown. An excerpt weighted towards active compounds, which were near 4.6% of everything screened. Unless noted, calls follow the shape of the dose curve; as a rule, active = well fitted curve in the direction sought with a large enough effect; inconclusive = small, poorly fitted or top-dose-only effect, or another doubt; inactive = no such curve, though single readings can be large; an effect the other way counts as inactive or inconclusive.
SMILES,D1 antag,D1 agonist,TRHR enhancer-1,TRHR agonist-1,D1 potentiator,TRHR enhancer-2,TRHR agonist-2
CCOC(=O)C1CCN(C(=O)c2cc3c(ccc4ccccc43)o2)CC1,3,-1,42*,-1,-6,-5,2%
COc1ccc(N2CCN(C3CCCN(C(=O)CN4CCOC4=O)C3)CC2)cc1 (stereo unspecified),-23,1,-5,0,-9,/,/
COc1ccc(Nc2cc(C(=O)NCCCN3CCOCC3)c3ccccc3n2)cc1,-10,2,1,1,-4,/,/
COc1ccccc1N1CCN(c2cc(C)nc3c(-c4ccc(Cl)cc4)c(C)nn23)CC1,-8,1,9,0,-6,/,/
CCNC(=O)CC1C(=O)N(c2ccc(F)cc2)C(=O)N1Cc1ccc(OC)c(OC)c1 (stereo unspecified),16,-1,9,-1,-1,/,/
CCOC(=O)CN1C(=O)S/C(=C/C=C/c2ccc(N(C)C)cc2)C1=O,-18,105*,-6,32*,-6,-1,?
CCCCCCc1cc2cc(C(=O)Nc3ccccc3)c(=O)oc2cc1O,-8,7,-10,30*,-6,5,1%
CCOc1ccccc1N1CC(C(=O)Nc2cccc(S(=O)(=O)N3CCCCC3)c2)CC1=O (stereo unspecified),-14,2,74*,0,-2,-9,4%
COc1ccccc1NC(=O)c1sc2nc(-c3cc4cc(Cl)ccc4oc3=O)[nH]c(=O)c2c1C,-26,12,7,0,-4,/,/
CCCOC(=O)c1c(-c2ccccc2)c(-c2ccccc2)nn(C)c1=O,4,5,-6,-2,1,/,/
O=C(COc1ccc(Br)cc1)OCCN1CCCCC1,5,2,0,30*,-3,-6,1%
CCc1cccc(C)c1NC(=O)C1CCN(c2nnc(C)c3c(C)n(-c4ccccc4)nc23)CC1,-13,0,3,0,1,/,/
Cc1ccc(C(CNS(=O)(=O)c2ccc(C)cc2)N2CCN(C)CC2)cc1 (stereo unspecified),-8,9,5,0,-1,/,/
COc1ccc2cc3cc(C(=O)Nc4ccccc4C)oc3nc2c1,-8,-2,-3,-1,1,/,/
CN(CC(=O)Nc1ccc(F)cc1F)S(=O)(=O)c1cccc2nsnc12,-13,-1,-1,-1,2,/,/
CN=c1scc(-c2cccs2)n1/N=C/c1ccccc1O,-14,-1,5,0,1,/,/
COC(=O)CCCNC(=O)c1ccc(OS(=O)(=O)c2cc([N+](=O)[O-])ccc2C)cc1,-11,63*,2,-1,4,/,/
Cn1c(-c2ccc3ccccc3n2)nc2cnccc21,9,2,54*,-1,-5,?,0%
COc1ccc(-c2oc3ncn4nc(COc5cccc(C)c5C)nc4c3c2-c2ccc(OC)cc2)cc1,-5,3,9,-2,-3,/,/
COc1cccc(NC(=S)N(Cc2ccccn2)Cc2ccccc2Cl)c1,-24,3,43*,0,-4,-5,2%
O=C(N/N=C/c1ccc(OCc2cnc(Cl)s2)cc1)c1ccncc1,-33*,16,50*,0,-5,1,2%
CCC(C(=O)NCc1cccnc1)c1ccccc1 (stereo unspecified),13,1,42*,0,-5,-2,-1%
CC(C)C[C@H](NC(=O)OC(C)(C)C)C(=O)N/N=C/c1ccc2nccnc2c1,-13,1,53*,0,-12,-5,1%
Cc1cc(C)c(S(=O)(=O)N2CCC(N3CCN(Cc4ccccc4)C(=O)C3=O)CC2)c(C)c1,10,1,-3,-1,-4,/,/
COc1ccc(OC)c(NC(=O)[C@H](CSCc2ccccc2)N2Cc3ccccc3C2=O)c1,-3,6,-5,0,-6,/,/
SMILES,D1 antag,D1 agonist,TRHR enhancer-1,TRHR agonist-1,D1 potentiator,TRHR enhancer-2,TRHR agonist-2
O=c1[nH]c2cc3ccccc3cc2nc1C(F)(F)F,-2,17,-4,29,9,-2,?
Cc1ccc(-c2ccc(=O)n(CC(=O)Nc3ccc(C)cc3Cl)n2)cc1,-13,0,7,0,-1,/,/
CCOc1ccccc1CNc1ncnc2c1nc1n2CCCC1,-5,-1,-2,-1,-1,/,/
Cc1ccc2c(=O)cc(C(=O)Nc3ccc(S(=O)(=O)N(C)Cc4ccccc4)cc3)oc2c1,13,0,9,-1,2,/,/
Cc1ccc(NC(=O)COC(=O)C2CSC3(C)CCC(=O)N23)cc1S(=O)(=O)N1CCOCC1 (stereo unspecified),-38*,4,42*,2,-7,-3,-1%
Cc1oc(-c2ccccc2)nc1C(=O)OCC(=O)NC(=O)NCC(C)C,-14,0,49*,0,-4,-4,-1%
COc1cccc(C(=O)Nc2c(C(=O)c3ccc(F)cc3)oc3ccccc23)c1,-5,1,6,1,-6,/,/
Cc1ccc(/C=C/c2onc(C)c2S(=O)(=O)N2CCC(C(=O)N3CC(C)Oc4ccccc43)CC2)cc1 (stereo unspecified),-22,9,-2,0,-5,/,/
CC(=O)Nc1ccc(NC(=O)COc2ccc(-c3ccc(C#N)cc3)cc2)cc1,-4,1,-5,0,-12,/,/
COc1ccc(NC(=O)c2ccc(CNS(=O)(=O)c3ccc4c(c3)C(C)(C)C(=O)N4C)cc2)cc1,1,4,-1,0,1,/,/
Cc1ccc(Cl)cc1NC(=O)Nc1nnc(N(C)Cc2ccccc2)s1,-8,0,16,0,-2,/,/
CC(C)c1ccc(C(=O)CC2(O)C(=O)N(CCc3ccccc3)c3ccc(Cl)cc32)cc1 (stereo unspecified),11,7,3,3,4,/,/
OCCc1ccc(O)c(-n2nc3ccccc3n2)c1,-7,4,44*,0,0,0,6%
CCc1ccc(C(=O)c2cn(Cc3ccccc3)c3cc(OC)c(OC)cc3c2=O)cc1,0,4,-2,-1,0,/,/
CC(C)(C)c1ccc(OCCC(=O)Nc2cccc(S(=O)(=O)N3CCOCC3)c2)cc1,-7,30,44*,1,-3,5,0%
CCC(=O)NC1=C(NC(C)c2ccccc2)C(=O)c2ccccc2C1=O (stereo unspecified),5,3,50*,0,5,-5,2%

# Screening results from PubChem BioAssay.
